The entries come from a sample that favours hits as a whole.
Tgondii IFNg = blocks Toxoplasma gondii growth in the presence of IFN-gamma | hit rate 3.8% among 69,000 | Toxoplasma gondii growth in IFN-gamma-treated host cells; active compounds read low | activity change, negative = inhibition, % (no concentration beside the values); in the data active = activity change below about -70%, passing the limit was not always enough;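 note: host cells are HeLa cells infected with Toxoplasma gondii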
A number is an active result; - = inactive; ! = a repeat was not active.

SMILES	Tgondii IFNg
CCn1c(=O)c(-c2nc(-c3cccc(F)c3)no2)c(O)c2ccccc21	-
CC(C)N1CCOCC2(CCCN(C(=O)c3cc4ccccc4[nH]3)C2)C1 (stereo not given)	-
O=C1Cc2c([nH]c3ccc(Br)cc23)-c2ncccc2N1	-
O=C(c1ccc(OCCN2CCCCC2)cc1)c1c(-c2ccc(O)cc2)sc2cc(O)ccc12	-
CCc1nnc(CN(C(=O)c2ccccc2N2CCCC2)C(C)C)o1	-
CN(C)C(=O)CN1CCC2(CC1)COc1ccccc1S(=O)(=O)N(CC1CC1)C2	-
NC(N)=N/N=C/c1c(Cl)cccc1Cl	-
COc1nccc(C(F)(F)F)c1C(N)=O	-
Cc1nc(-c2ccccc2)sc1CCNC(=O)C(=O)Nc1ccccc1F	-
O=C(c1cccc(-n2cccn2)c1)N1CCN(c2nccs2)CC1	-
COc1cccc(C(=O)N2CCc3c([nH]c4ccccc34)C2c2ccc(F)cc2)c1 (stereo not given)	-
Cc1cc(C(F)(F)F)nn1CC(=O)N1CCCC1c1ccc(F)cc1 (stereo not given)	-78
CN(C)CC[C@H](CSc1ccccc1)Nc1ccc(S(=O)(=O)NC(=O)c2ccc(N3CCN(Cc4ccccc4-c4ccc(Cl)cc4)CC3)cc2)cc1[N+](=O)[O-]	-76
O=C1N(Cc2ccccc2)C(=O)C2(CCN(CC3CC=CCC3)CC2)N1CCc1ccccc1 (stereo not given)	-
CN(Cc1cc(C(C)(C)C)n[nH]1)Cc1nc2ccccc2n1C	-
N#C[C@@H]1[C@@H](c2ccccc2-c2ccc(F)cc2)[C@H](CO)N1C(=O)Cc1cccnc1	-
COc1ccc(CCC(=O)N2CCC3(CC2)Nc2cc(F)ccc2-n2cccc23)cc1	-75
COc1ccc(C(C)NC(=O)c2cn3c(n2)CCCC3)cc1OC (stereo not given)	-
COc1ccc(S(=O)(=O)N(C)C[C@@H]2Oc3c(NC(=O)c4nc5ccccc5s4)cccc3C(=O)N([C@H](C)CO)C[C@H]2C)cc1	-
O=C(CCN1CCCCC1)N[C@@H]1CC[C@H](CCn2cc(-c3cccc(F)c3)nn2)O[C@H]1CO	-
CC(C)c1ncc(CN2CCC(C3CC=CCN(CCc4ccccc4)C3=O)CC2)cn1 (stereo not given)	-
O=S(=O)(Cc1nc(-c2ccsc2)no1)c1ccc(Cl)cc1	-
COc1ccccc1NC(=O)N[C@@H]1CC[C@@H](CCNS(=O)(=O)c2ccc(Cl)cc2)O[C@H]1CO	-
Cc1ccc(NC(=O)N2CCC[C@]3(C(=O)N(C)C)CN(Cc4cnn(C)c4)C[C@H]3C2)cc1	-
Cc1ccc(-c2ccc([C@@H]3[C@@H]4CN(Cc5ccccc5F)C[C@H]3N4)cc2)cc1	-73
SMILES	Tgondii IFNg
CCn1ncnc1CN1CCCC(CNC(=O)NC2CCCC2)C1 (stereo not given)	-
O=C1NC2(CCN(C(=O)c3ccco3)CC2)CC1c1cccnc1 (stereo not given)	-
Cc1cc(-c2cc(O)ccc2Cl)cc2nnc(Nc3ccc(OCCN4CCCC4)cc3)nc12	-91.3
O=c1c(-c2ccc(O)cc2)coc2cc(O)cc(O)c12	-
CCc1ccc(S(=O)(=O)N2Cc3c(CN4CCCCC4)nn(C)c3C2)cc1	-
CCNC(=O)c1nc(Nc2ccc(F)cc2)c2ccccc2n1	-
Clc1ccccc1Cn1nnc2c(Sc3nc4ccccc4s3)ncnc21	-
COc1cccc(C2(O)CCN(CCNC(=O)C3=NNC(=O)CC3)CC2)c1	-
Cc1ccccc1-c1noc(CCC(=O)N(C)Cc2nc(C3CC3)no2)n1	-
Cc1ccc(C)c(S(=O)(=O)N2CCC3(CC2)c2ncc(-c4cccc(F)c4)n2CCN3C)c1	-
Cc1oc(C(C)(C)C)cc1-c1cc(N)n(-c2ccc(S(N)(=O)=O)cc2)n1	-
CCC(C)(C)C(=O)O	-
COCCN(C)C(=O)c1ccc2nnc3ncn(CCOC)c3c2c1	-
O=C(Cn1ncc2c(N3CCN(c4ccccn4)CC3)ncnc21)NCc1ccccc1Cl	-92
CNC(=O)CN1CCOCC12CCN(C(=O)CC1CCCC1)CC2	-
CNC(=O)C[C@@H]1C[C@@H]2CN(S(=O)(=O)c3cccnc3)C[C@@H]2O1	-
Cc1csc(NC(=O)CSc2nccc(-c3ccccc3)n2)n1	-
O=C(Cn1ncc2c(N3CCCCCC3)ncnc21)NCc1ccc(F)cc1F	-93
Cc1cc(C(=O)Nc2csc(-c3ccc(Cl)cc3)c2)c(C)o1	-
Cc1cc(-n2cnnc2)ncc1-c1ccc(C(C)N2CCCC2)cc1 (stereo not given)	-
CCNc1ncc(CN(C)Cc2cccc3ncccc23)cn1	-
CCCc1cc(C(=O)N2CCCC(c3[nH]ncc3-c3ccccc3)C2)ccn1 (stereo not given)	-
CCc1cccc(NS(=O)(=O)c2cc3c4c(c2)CCN4C(=O)CC3)c1	-80.9
CC1=NN(C)C(=O)/C1=N\OC(=O)c1ccc(Cl)cc1	-
Fc1ccc(CNc2nc(-c3nnc(-c4ccccc4)o3)nc3ccccc23)cc1	-
SMILES	Tgondii IFNg
O=C(Oc1ccc(Cl)cc1)c1cscc1Sc1ccc(Cl)cc1	-101.4
O=C(O)c1ccc(OCc2ccccc2)cc1	-
CNCC(O)Cn1c(C)c(C)c2ccccc21 (stereo not given)	-
O=C(Cn1c(=O)cc(C(=O)N2CCCCC2)c2ccccc21)Nc1ccccc1	-
CCOc1ccccc1NC(=O)c1nnn(Cc2nc(-c3ccc(OC(C)C)cc3)oc2C)c1C	-
CN(C)[C@@H]1C[C@@H](CO)N(C(=O)c2ccccn2)C1	-
CCc1ccccc1NC(=O)Cn1ncc2c(N3CCN(c4ccccn4)CC3)ncnc21	-
Cc1cccc2nc(C(=O)Nc3cnc4n3CCCC4)c(F)n12	-
C#C[C@]1(O)CC[C@H]2[C@@H]3CCc4cc(O)ccc4[C@H]3CC[C@@]21C	-79!
C=CCn1c2ccccc2n2c(C(=O)CC)c(-c3ccccc3)nc12	-98
O=C(Nc1cc(C(F)(F)F)cc(C(F)(F)F)c1)c1csc(-c2ccc(Cl)cc2)c1	-
COc1cc(C2c3c([nH]c(=O)[nH]c3=O)Nc3ccc4ccccc4c32)ccc1OC(C)=O (stereo not given)	-112
COc1ccc2oc(CNC(=O)c3cccc4ccnn34)nc2c1	-
CCOC(=O)CN1CCCOc2c(cccc2OC)C1	-
O=C(NCC1(c2cccc(F)c2)CCOCC1)c1cnnn1-c1ccccc1	-
C=CCN1CCN(C(=O)c2cc(C(C)C)[nH]n2)C(Cc2cccc(-c3cccnc3)c2)C1=O (stereo not given)	-
O=C(CC1CC1)N1[C@H](CO)[C@@H]2c3ccccc3N(S(=O)(=O)c3ccccc3F)C[C@@H]21	-
Cc1ccc2[nH]cc(CCN3CC(C(=O)Nc4ccc5c(c4)CCC5)CC3=O)c2c1 (stereo not given)	-
Cc1ccc2c(c1C)-n1cccc1C1(CCN(S(=O)(=O)c3ccc(F)c(F)c3)CC1)N2	-
Cc1cc(C)cc(Sc2ccc3nnc(-c4ccccc4)n3n2)c1	-81.7
CN[C@H](C(=O)N[C@H](C(=O)N(C)[C@H](/C=C(\C)C(=O)O)C(C)C)C(C)(C)C)C(C)(C)c1ccccc1	-71
CCn1ncnc1CN1CCC(c2nn(C)c(=O)n2-c2ccccc2)CC1	-74.4
CO[C@@H]1CN(C)C(=O)c2ccc(NC(=O)C3CC3)cc2OC[C@@H](C)N(C(C)=O)C[C@@H]1C	-
CCCNC(=O)c1ccc2ccc(N3CCN(C(=O)N(C)C)CC3)n2c1	-
CN1C[C@H]2[C@@H](c3ccccc31)[C@@H](CO)N2C(=O)C1CCOCC1	-
SMILES	Tgondii IFNg
COc1ccccc1-n1c(=O)n(Cc2nc(-c3ccc(C)cc3)oc2C)c(=O)c2c(C)cc(C)nc21	-
CN1C(=O)c2cc(NC(=O)c3cscn3)ccc2OC[C@H]2O[C@H](CC(=O)NCc3ccc(Cl)c(Cl)c3)CC[C@H]21	-
Cc1nc(C(C)C)sc1C(=O)NCCc1nnc2n1CCNCC2	-
Cc1ccc(CNC(=O)Cn2ncc3c(N4CCCCC4)ncnc32)cc1	-103
COc1ccc(S(=O)(=O)Nc2ccc3c(c2)C(=O)N([C@@H](C)CO)C[C@@H](C)[C@@H](CN(C)S(=O)(=O)c2ccc(Cl)cc2)OCCCC[C@@H](C)O3)cc1	-136.7
COCC1CN(Cc2ccc(C)s2)Cc2nn(CC3CC3)cc21 (stereo not given)	-
Brc1ccc2[nH]c3c(c2c1)CCCC3NCc1ccccc1 (stereo not given)	-98.5
C[C@@H]1CCCCO[C@@H](CN(C)C(=O)CCCN(C)C)[C@@H](C)CN([C@@H](C)CO)C(=O)c2cc(NS(=O)(=O)c3ccc(Cl)cc3)ccc2O1	-
Cc1ccc(C(=O)NCCc2sc(-c3ccc(Cl)cc3)nc2C)cc1C	-

Bioassay records as filed in PubChem BioAssay.
